These results are taken from the supplement of paper PMC6089552.

The test system of this test is A673/TR/shEF. The test is described as follows: cell viability (LOESS-normalised, relative to median of negative controls) (log2 ratio); higher = more viable cells (less compound effect), active = hit call of the paper (over 3 MAD below the median). To be noted: treatment time: 72 h. A digest of the protocol: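 A673/TR/shEF Ewing sarcoma cells (1,500 per well, 384-well plates) were grown with or without doxycycline to induce EWS-FLI1 shRNA knockdown, starting 24 h before compounds. Library compounds at two or more concentrations, with DMSO controls, were added for three days. Cell viability was read by CellTiter-Glo luminescence on an Envision reader, then LOESS-corrected per plate, divided by the median of negative controls and log2-transformed. Hits were wells at least three median absolute deviations from the median of all screened wells.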

[1] abbreviates: 0.25 µM, library screen: screen1, EWS-FLI1 expression: high (no doxycycline).
Setting [2] is: 0.25 µM, library screen: screen1, EWS-FLI1 expression: low (doxycycline-induced shRNA knockdown).
[3] abbreviates: 2.5 µM, library screen: screen1, EWS-FLI1 expression: high (no doxycycline).
The mark [4] stands for this setting: 2.5 µM, library screen: screen1, EWS-FLI1 expression: low (doxycycline-induced shRNA knockdown).
The mark [5] stands for this setting: 0.25 µM, library screen: screen2, EWS-FLI1 expression: high (no doxycycline).
Where [6] appears, read: 0.25 µM, library screen: screen2, EWS-FLI1 expression: low (doxycycline-induced shRNA knockdown).
[7] abbreviates: 2.5 µM, library screen: screen2, EWS-FLI1 expression: high (no doxycycline).
Where [8] appears, read: 2.5 µM, library screen: screen2, EWS-FLI1 expression: low (doxycycline-induced shRNA knockdown).

Screen size: about 3,200 compounds; about 300 (9.4%) showed activity. This excerpt belongs to a sample that is enriched for actives. Unmarked numbers belong to inactive results.

Turning to `Clc1ccc(Cl)cc1`, the “cell viability (log2)” value under setting [1] is 0.0995, the “cell viability (log2)” value under setting [2] is 0.0885, the “cell viability (log2)” value under setting [3] is 0.0618 and the “cell viability (log2)” value under setting [4] is 0.0905.

Consider `C[C@]12C=CC(=O)C=C1CC[C@@H]1[C@@H]2CC[C@]2(C)C(=O)CC[C@@H]12`, for which the “cell viability (log2)” value runs as follows: under setting [1], 0.0143; under setting [2], 0.0386; under setting [3], -0.0049; under setting [4], 0.0547.

As for `COC[C@]12CN(C=O)[C@H]3C4[C@H](OC)[C@H]1C3([C@@H](OC)C[C@H]2O)[C@@H]1C[C@@]2(O)[C@H](OC(=O)c3ccccc3)[C@@H]1[C@]4(OC(C)=O)[C@@H](O)[C@@H]2OC`, the “cell viability (log2)” value is 0.0391 under setting [1], 0.0831 under setting [2], 0.0466 under setting [3] and 0.114 under setting [4].

For the compound `COC1C(O)C(O[C@H]2CC[C@]3(C=O)C4C(CC[C@]3(O)C2)[C@@]2(O)CC[C@H](C3=CC(=O)OC3)[C@@]2(C)C[C@H]4OC(C)=O)OC(C)C1OC(C)=O` (some centres not stated), the “cell viability (log2)” value reads like this: under setting [1], 0.109; under setting [2], 0.146; under setting [3], 0.0847; under setting [4], 0.082.

For the compound `CC[C@@H](C)C(=O)O[C@H]1[C@H](O)[C@H]2[C@@H](CN3C[C@@H](C)CC[C@H]3[C@@]2(C)O)[C@@H]2C[C@]34O[C@]5(O)[C@@H](OC(=O)[C@@](C)(O)CC)CC[C@@]3(C)[C@@H]5[C@@H](OC(C)=O)[C@@H](OC(C)=O)[C@H]4[C@@]21O`, the “cell viability (log2)” value under setting [1] was -0.0817, the “cell viability (log2)” value under setting [2] is -0.0114, the “cell viability (log2)” value under setting [3] is 0.16 and the “cell viability (log2)” value under setting [4] is -0.013.

As for `C=CCC1(C(C)CCC)C(=O)NC(=S)NC1=O` (configuration not stated), the “cell viability (log2)” value is, setting by setting: under setting [1], 0.103; under setting [2], 0.0758; under setting [3], 0.146; under setting [4], 0.0138.

For the compound `C#CCOC(=O)C1=CCCN(C)C1`, the “cell viability (log2)” value is, setting by setting: under setting [5], 0.0844; under setting [6], 0.129; under setting [7], 0.0951; under setting [8], 0.11.

With `CNc1ccc2oc(C[C@@H]3OC4(CC[C@@H]3C)O[C@H](C(C)C(=O)c3ccc[nH]3)[C@H](C)C[C@H]4C)nc2c1C(=O)O` (some centres not stated), the “cell viability (log2)” value was 0.111 under setting [1]; 0.0323 under setting [2]; -0.082 (active) under setting [5]; 0.0959 under setting [6]; -0.0263 under setting [3]; -1.11 under setting [4]. For the same compound, the “cell viability (log2)” value is -0.175 (active) under setting [7] and 0.1 under setting [8].

As for `C[C@@H]1O[C@@H](O[C@H]2CC[C@]3(C=O)[C@H]4CC[C@]5(C)[C@@H](C6=CC(=O)OC6)CC[C@]5(O)[C@@H]4CC[C@]3(O)C2)[C@H](O)[C@H](O)[C@H]1O`, the “cell viability (log2)” value is 0.0221 under setting [1], 0.0427 under setting [2], -3.36 (active) under setting [3] and -3.89 (active) under setting [4].

Take `CN[C@@H]1C[C@@H](c2ccc(Cl)c(Cl)c2)c2ccccc21`: the “cell viability (log2)” value runs as follows: under setting [5], 0.0875; under setting [6], 0.13; under setting [7], 0.173; under setting [8], 0.199.

With `C[C@@H]1CC[C@H]2[C@@H](C)C(=O)O[C@@H]3OC4(C)CC[C@@H]1[C@]32OO4`, the “cell viability (log2)” value was 0.0266 under setting [1], 0.0821 under setting [2], 0.0419 under setting [3] and -0.14 under setting [4].

As for `CCCCCCCCCCCCCCCC[n+]1ccccc1`, the “cell viability (log2)” value was 0.0178 under setting [1], -0.00413 under setting [2], -1.66 (active) under setting [3] and -2.21 (active) under setting [4].

As for `COc1ccc(C[C@H]2NC[C@H](O)[C@H]2OC(C)=O)cc1`, the “cell viability (log2)” value under setting [1] was -0.49 (active), the “cell viability (log2)” value under setting [2] is -0.228 (active), the “cell viability (log2)” value under setting [3] was -2.24 (active) and the “cell viability (log2)” value under setting [4] is -1.04 (active).

As to `C/C=C/c1ccc2c(c1)OCO2`, the “cell viability (log2)” value under setting [1] is 0.0443, the “cell viability (log2)” value under setting [2] was -0.0135, the “cell viability (log2)” value under setting [3] was 0.1 and the “cell viability (log2)” value under setting [4] was 0.0835.

For `CC1O[C@H](O[C@H]2C[C@@H](O)[C@]3(CO)C4C(O)C[C@]5(C)C(C6COC(=O)C6)CC[C@]5(O)C4CC[C@]3(O)C2)C(O)C(O)[C@H]1O` (some centres not stated), the “cell viability (log2)” value under setting [5] is 0.151, the “cell viability (log2)” value under setting [6] is 0.0734, the “cell viability (log2)” value under setting [7] was 0.15 and the “cell viability (log2)” value under setting [8] is 0.134.

In the case of `CC(=O)OCC1=C(C(=O)O)N2C(=O)[C@@H](NC(=O)CCCC(N)C(=O)O)C2SC1` (some centres not stated), the “cell viability (log2)” value reads like this: under setting [1], 0.128; under setting [2], 0.143; under setting [3], 0.14; under setting [4], -0.0301.

For the compound `C[C@@H]1O[C@@H](O[C@H]2C[C@@H](O)[C@]3(CO)[C@H]4[C@H](O)C[C@]5(C)[C@@H](C6=CC(=O)OC6)CC[C@]5(O)[C@@H]4CC[C@]3(O)C2)[C@H](O)[C@H](O)[C@H]1O`, the “cell viability (log2)” value was -2.32 (active) under setting [1]; -1.95 (active) under setting [2]; -0.747 (active) under setting [5]; -0.523 (active) under setting [6]; -3.06 (active) under setting [3]; -3.54 (active) under setting [4]. Further, the “cell viability (log2)” value is, setting by setting: under setting [7], -4.02 (active); under setting [8], -3.81 (active).

For `CO[C@H]1C[C@H](O[C@H]2CCC3(C=O)C4CCC5(C)C(C6=CC(=O)OC6)CCC5(O)C4CC[C@]3(O)C2)O[C@H](C)[C@H]1O` (some centres not stated), the “cell viability (log2)” value is -0.95 (active) under setting [1], -1.15 (active) under setting [2], -3.9 (active) under setting [3] and -3.2 (active) under setting [4].

With `COC1C[C@H](O[C@H]2CC[C@]3(C)C4CC[C@]5(C)[C@@H](C6=CC(=O)OC6)CC[C@]5(O)C4CC[C@]3(O)C2)OC(C)[C@H]1O` (some centres not stated), the “cell viability (log2)” value is -0.209 (active) under setting [1], -0.262 (active) under setting [2], -3.79 (active) under setting [3] and -2.17 (active) under setting [4].

Turning to `CN[C@@H](Cc1c[nH]c2ccccc12)C(=O)O`, the “cell viability (log2)” value runs as follows: under setting [1], 0.064; under setting [2], 0.0774; under setting [3], 0.156; under setting [4], 0.0411.

In the case of `O=c1cccc2n1C[C@@H]1CNC[C@H]2C1`, the “cell viability (log2)” value reads like this: under setting [1], 0.0148; under setting [2], -0.00559; under setting [3], 0.016; under setting [4], 0.0651.
